# Experimental data taken from PubChem BioAssay (NCI).
# Several values for one entry are separate records, joined by “and”; a condition that tells them apart may be missing. Equal entries are not always repeated. This is part of a sample that, as a whole, favours compounds with a hit. Of some 79,000 tested, about 15% had one in any assay. Unmarked numbers belong to inactive results. Activity calls are given as the source filed them. Rule as the data show it: active = growth inhibition above about 70%; inactive = the rest.
# Assay: NCI Yeast Anticancer Drug Screen. Data for the cln2 rad14 strain (AID 165);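 also: 0% = growth equal to vehicle treated cultures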
# Conditions: S. cerevisiae cln2 rad14 strain, active compounds read high
# Experimental: Growth inhibition of yeast strains with defined genetic alterations is measured as a screen for potential anti-cancer activity. Selected strains with alterations in DNA damage repair or cell cycle control were exposed to compounds and growth inhibition was measured relative to vehicle treated controls. The strain used in this assay is cln2 rad14
# [1] = at 5.0 µM (retest, dose inferred, filed as 0.5)
# [2] = at 50.0 µM (retest, dose inferred, filed as 5.0)
SMILES,growth inhibition [1],growth inhibition [2],growth inhibition (at 50.0 µM)
Nc1ccc(Cc2ccc(N)c(Cl)c2)cc1Cl,-10%,91% (active),75.8% (active)
O=C1c2ccccc2-c2cccc3cccc1c23,-6%,-17%,-0.75% and 63.6%
COc1cc2c3c(c1)-c1c(ccc(OC)c1OC)CC3N(CCCl)CC2 (configuration not stated),7%,77% (active),31.8%
O=C(O)Cc1ccc2c(c1)OCO2.[Ag],99% (active),94% (active),90.2% (active)
COc1ccc(Br)cc1/C=C/[N+](=O)[O-],83% (active),99% (active),77.8% (active)
C[C@]12CC[C@H](OC(=O)COc3ccc(N(CCCl)CCCl)cc3)C[C@@H]1CC[C@@H]1[C@@H]2CC[C@]2(C)NC(=O)CC[C@@H]12,17%,36%,5.4%
CCCCCC(Cn1ccnc1)c1ccc(Cl)cc1Cl (configuration not stated),72% (active),98% (active),99.7% (active)
OC1CCCC2CCC[N-]C12.OC1CCCC2CCC[N-]C12.[O]=[V][OH] (configuration not stated),46%,97% (active),79.8% (active)
CC[C@@]1(O)C[C@H](OC2CC(N)C(O)C(C)O2)c2c(O)c3c(c(O)c2[C@H]1C(=O)OC)C(=O)c1cccc(O)c1C3=O (some centres not stated),39%,99% (active),67.3%
Sc1ccc(Cl)cc1,-1%,38%,-45% and 14.8%
[CH3][Sn]([CH3])([Cl])[c]1cc[c]([Sn]([CH3])([CH3])[Cl])cc1,11%,63%,77% (active)
C[N+]1(CCCl)CC[N+](C)(CCCl)CC1 (configuration not stated),2%,96% (active),94.3% (active)
Oc1ccc([Te]CCNCC[Te]c2ccc(O)cc2)cc1,13%,13%,48.3%
Cn1cnc(N)c1C(=N)[Se],-60%,-40%,-53.6%
